# Assay results as given in the supplement of paper PMC12067093, “Discovery and optimisation of a covalent ligand for TRIM25 and its application to targeted protein ubiquitination” (Chemical Science, 2025).
# The full data set covers some 21,000 targets. This sample favours those with the largest changes.
# Target: TMLHE_Q9NVH6_51_SLTCAWQQHEDHFELK (UniProt Q9NVH6)
# Test: probe-labelled cysteine peptide fold change vs DMSO (competition) (log2 fold change); higher = less target engagement (more negative = stronger competition)
# Details: THP-1, incubation time: 4 h
# 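Note: competitive profiling in live THP-1 cells: cysteine peptides tagged with an iodoacetamide desthiobiotin (IA-DTB) probe, intensity after compound treatment relative to DMSO-treated cells.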
# Sequence of UniProt Q9NVH6 (Q9NVH6 whole entry, looked up): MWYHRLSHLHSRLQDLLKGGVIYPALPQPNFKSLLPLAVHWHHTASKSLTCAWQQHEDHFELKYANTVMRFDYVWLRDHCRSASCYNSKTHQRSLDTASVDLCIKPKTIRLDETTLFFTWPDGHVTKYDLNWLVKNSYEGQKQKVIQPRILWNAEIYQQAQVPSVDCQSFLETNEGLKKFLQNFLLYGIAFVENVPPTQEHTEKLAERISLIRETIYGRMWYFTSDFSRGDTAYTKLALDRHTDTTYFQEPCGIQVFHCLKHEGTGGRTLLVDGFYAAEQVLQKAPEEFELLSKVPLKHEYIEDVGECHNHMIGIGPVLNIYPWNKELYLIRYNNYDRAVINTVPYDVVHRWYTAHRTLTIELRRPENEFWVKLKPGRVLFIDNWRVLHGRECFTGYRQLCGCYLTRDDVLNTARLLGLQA
smiles,measurement,setting,value
Cc1cc(C(=O)N2CCCN(C(=O)CCl)CC2)ccc1-c1ccccc1 [compound 10],probe-labelled cysteine peptide fold change,10 µM,-0.0542
same,probe-labelled cysteine peptide fold change,50 µM,-0.13
